Laboratory results: PubChem BioAssay

Molecular target: NADPH oxidase 2 (Homo sapiens) (UniProt P04839)
Assay: compounds shifting NOX2 Amplex Red fluorescence – cell-based, HEK293-NOX2, PMA-stimulated, NOX inhibitor project, primary screen (AID 1159); further: test concentration not given here
Conditions: 45 min, higher = more signal, called active from +8 up or from −8 down

Chain of NADPH oxidase 2 (Homo sapiens) (P04839 whole entry, looked up): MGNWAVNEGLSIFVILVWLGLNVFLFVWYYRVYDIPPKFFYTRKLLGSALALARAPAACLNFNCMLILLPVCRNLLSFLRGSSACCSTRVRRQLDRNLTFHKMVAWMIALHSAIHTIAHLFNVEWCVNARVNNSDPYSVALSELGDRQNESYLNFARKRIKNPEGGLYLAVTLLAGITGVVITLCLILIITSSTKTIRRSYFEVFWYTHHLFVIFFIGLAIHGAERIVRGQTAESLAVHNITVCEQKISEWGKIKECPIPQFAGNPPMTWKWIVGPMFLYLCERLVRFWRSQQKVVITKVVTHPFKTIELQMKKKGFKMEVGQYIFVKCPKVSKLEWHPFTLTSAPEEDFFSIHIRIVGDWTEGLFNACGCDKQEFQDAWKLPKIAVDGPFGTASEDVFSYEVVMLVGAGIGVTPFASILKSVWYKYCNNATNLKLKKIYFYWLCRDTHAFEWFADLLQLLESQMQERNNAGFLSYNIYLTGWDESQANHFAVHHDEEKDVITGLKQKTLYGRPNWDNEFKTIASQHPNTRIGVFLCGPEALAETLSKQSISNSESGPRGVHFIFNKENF

z-score, inactive:
C=C(C)c1cc2c(c(CCCCCC)n1)[Si](C(C)C)(C(C)C)OC2 -1.98
COc1ccc(NC(=O)O[C@H]2[C@H](OC(=O)Nc3ccccc3)[C@H](OC(=O)Nc3ccccc3)[C@@H](OC)O[C@@H]2CO)cc1 0.824
CCCCC(O)C1C=CC2C(=O)N(c3ccccc3)C(=O)C2N1Nc1ccc(C(C)C)cc1 (stereo not given) -1.5
[N-]=[N+]=NCc1ccccc1C[C@@]1(C(=O)N2CCOCC2)N=C(c2ccc(OCCCO)cc2)O[C@@H]1c1ccccc1 -4.45
CC(c1ccccc1)C(O)C1C=CC2C(=O)N(c3ccccc3)C(=O)C2N1Nc1ccc([N+](=O)[O-])cc1 (stereo not given) -0.7
COc1ccc(CN(C2=CC[C@@]3(C(N)=O)C(=O)C(Cl)=C(Cl)C(=O)[C@@]3(C#N)C2)S(=O)(=O)c2ccc(Br)cc2)cc1 1.76
COC(=O)CCCCCCC(=O)Nc1ccc(NC(=O)CCCC[P+](c2ccccc2)(c2ccccc2)c2ccccc2)cc1 -0.765
CC(C)N1C(=O)C[C@@](C(=O)NCCCN(C)C)(c2ccc([N+](=O)[O-])cc2)[C@H]1c1ccc(CO)cc1 0.778
CCOC(=O)C1=CC[C@@H](c2ccc(OCc3ccccc3)c(OC)c2)N(S(=O)(=O)c2ccc(C)cc2)[C@H]1c1ccc(SC)cc1 0.877
COC(=O)c1c2oc(c1C(=O)OC)C(=O)N(C)Cc1cn(nn1)C[C@H](Cc1ccccc1)NC(=O)N[C@H](CO)CC2 0.0368
O=C1OCC=C[C@H]2OC34C=CCN(Cn5nnc6ccccc65)C(=O)[C@H]3N(CCCO)C(=O)[C@@H]4[C@@H]12 (stereo not given in full) 0.847
C[C@@H]1ON(c2ccc(C(=O)OC(C)(C)C)cc2)[C@H](c2ccc(O)cc2)[C@H]1C(=O)N1C(=O)OC[C@H]1Cc1ccccc1 -0.394
COCCOC(=O)N1C(=O)[C@@]2(c3cc(C#CC4=CCCCC4)ccc31)[C@H](C(N)=O)[C@H]1C(=O)O[C@H](c3ccccc3)[C@H](c3ccccc3)N1[C@@H]2c1ccccc1OCCO 2.16
COC(=O)[C@@]1(Cc2ccc(OC)cc2)[C@@H]2C(=CC(=O)[C@H]2CC(=O)C(=O)N(C)C)CN1C(=O)c1ccccc1 -0.192
C=CC1c2cc(O)c(OC)cc2CCN1Cc1cc2c(cc1Br)OCO2 (stereo not given) -6.22
C=CCC(OC(C)=O)[C@@H]1[C@@H](N(Cc2cc3ccccc3o2)C(=O)c2ccc(C)cc2)c2cc(OCCCO)ccc2N1C(=O)Cc1ccc(OC)cc1 (stereo not given in full) 0.391
COc1cc(OC)c(C(O)C2C=CC3C(=O)N(c4ccccc4)C(=O)C3N2Nc2ccccc2)cc1Br (stereo not given) -1.61
Cc1ccc(S[C@]2(C(=O)NCC(F)(F)F)CC(=O)N(Cc3ccccc3)[C@@H]2c2ccc(CO)cc2I)cc1 1.22
COC(=O)c1ccc([C@H](NC(=O)c2ccco2)[C@]2(C)C[C@H]2C2CCCCC2)cc1 -0.803
NC(N)=NCCCn1cc(CNC(=O)[C@@H](N)Cc2ccccc2)nn1 -2
COC(=O)c1nc2oc1CC[C@@H](CO)NC(=O)N(C)Cc1cnnn1C[C@H](Cc1ccccc1)NC2=O -0.524
COCCOC(=O)N1C(=O)[C@@]2(c3cc(C#CC4=CCCCC4)ccc31)[C@H](c1ccc(OCCO)cc1)N1[C@H](c3ccccc3)[C@H](c3ccccc3)OC(=O)[C@H]1[C@@H]2C(=O)N1CCN(c2ncccn2)CC1 0.825
CC(C)(C)OC(=O)CC[C@]1(C(=O)NCC(O)CO)N=C(c2ccc(OCCCO)cc2)O[C@H]1c1ccccc1 (stereo not given in full) 0.246
O=C1O[C@H](c2ccccc2)[C@H](c2ccccc2)N2[C@H]1[C@@H](C(=O)Nc1nc3ccccc3s1)[C@]1(C(=O)Nc3ccccc31)[C@H]2c1ccc(OCCO)cc1 0.499
C=CC[C@]1(C(=O)NCCN2CCOCC2)N=C(c2ccc(OCCCO)cc2)O[C@H]1c1ccccc1CN=[N+]=[N-] 2.07
COCCCNC(=O)[C@@]1(Cc2ccccc2CN=[N+]=[N-])N=C(c2ccc(OCCCO)cc2)O[C@H]1c1ccccc1 -1.79
CN(C)C(=O)[C@@]1(CCS(=O)(=O)c2ccccc2)N=C(c2ccc(OCCCO)cc2)O[C@H]1c1ccccc1 0.441
CCOC(=O)C1CCCCN1 (stereo not given) 0.0494
C=C(/C(=C/C[C@H](OC(=O)c1ccncc1)c1ccc(CO)o1)c1cc(C(=O)OC)ccc1OC)C(C)C -1.06
COC(=O)[C@@]1(Cc2ccccc2)[C@H]2c3cc(C(=O)N(C)C)n(CCN4CNCC4=O)c3C[C@H]2CN1C(=O)c1ccccc1 0.61
O=C1O[C@H](c2ccccc2)[C@H](c2ccccc2)N2[C@H]1[C@@H](C(=O)Nc1nc3ccccc3s1)[C@]1(C(=O)Nc3ccc(C#CC4(O)CCCCCC4)cc31)[C@H]2c1ccccc1OCCO 1.29
CCOC(=O)C[C@H]1[C@H](OC(=O)c2ccccc2-c2ccccc2)[C@@H](NC(=O)C2CCCCC2)c2cc(OCCCO)ccc2N1C(=O)Cc1ccc(OC)cc1 0.0588
CN(C)CCCNC(=O)[C@@]1(C)c2ccccc2C(=O)N(Cc2ccccc2)[C@H]1c1ccc(CO)cc1 0.42
NC(=O)N1C(=O)C2C(C1=O)C1C=C(CCCO)C2C(c2cccs2)N1Cc1cccc(OC(F)(F)F)c1 (stereo not given) 2.15
COc1ccc(NC(=O)O[C@H]2[C@H](OC(=O)Nc3ccccc3)[C@@H](OC(=O)Nc3ccccc3)[C@@H](OC)O[C@@H]2CO)cc1 -7.53
